DT40 TDP1 CPT – DT40-hTDP1 cell growth loss with CPT. chicken DT40 Tdp1-/-;hTDP1 cells + 20 nM CPT, ATP luminescence, 48 h. Potency, µM (series often up to 46.2 µM), for inactives: top-dose activity change, negative = growth inhibition, actives largely listed as inhibitors. hit rate 12% among 420,000. AID 686979; note: potency is the fitted concentration of half-maximal effect; nearly all actives have a fitted effect of over 55% in size
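Chicken DT40 Tdp1-/- cells stably complemented with human TDP1 were seeded at 400 cells/well in medium containing 20 nM camptothecin, exposed to pin-transferred compounds, and grown at 37 °C for at least 48 hr. Viability was read as ATP luminescence.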
HT1080NT lethal – kills 2HG-producing HT-1080-NT fibrosarcoma cells; HT-1080-NT fibrosarcoma viability, CellTiter-Glo ATP luminescence, 48 h; Potency, µM (doses to about 46.1 µM), for the others: at the highest dose activity, negative = less viability, most hits filed as cytotoxic; hit rate 1.6% among 360,000;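 note: NT is the 2HG producing partner of a matched IDH1 knockdown line; potency is the fitted concentration of half-maximal effect; 0% = DMSO-treated cells and -100% = media-only wells without cells; nearly all actives have a fitted effect of over 55% in size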
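A 48-hour cytotoxicity screen used HT-1080-NT cells plated 2 hours before compound delivery. ATP-based CellTiter-Glo luminescence measured viability, normalized to DMSO and no-cell controls.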
ALOX12 inh – blocks human arachidonate 12S-lipoxygenase; P18054; purified 12hLO, xylenol orange hydroperoxide absorbance; Potency, µM (doses to about 108 µM), for inactives: top-dose activity change, negative = inhibition, usual class: inhibitors; hit rate 1.1% among 580,000; AID 1671190; note: potency is the fitted concentration of half-maximal effect
Target sequence (P18054 whole entry, looked up): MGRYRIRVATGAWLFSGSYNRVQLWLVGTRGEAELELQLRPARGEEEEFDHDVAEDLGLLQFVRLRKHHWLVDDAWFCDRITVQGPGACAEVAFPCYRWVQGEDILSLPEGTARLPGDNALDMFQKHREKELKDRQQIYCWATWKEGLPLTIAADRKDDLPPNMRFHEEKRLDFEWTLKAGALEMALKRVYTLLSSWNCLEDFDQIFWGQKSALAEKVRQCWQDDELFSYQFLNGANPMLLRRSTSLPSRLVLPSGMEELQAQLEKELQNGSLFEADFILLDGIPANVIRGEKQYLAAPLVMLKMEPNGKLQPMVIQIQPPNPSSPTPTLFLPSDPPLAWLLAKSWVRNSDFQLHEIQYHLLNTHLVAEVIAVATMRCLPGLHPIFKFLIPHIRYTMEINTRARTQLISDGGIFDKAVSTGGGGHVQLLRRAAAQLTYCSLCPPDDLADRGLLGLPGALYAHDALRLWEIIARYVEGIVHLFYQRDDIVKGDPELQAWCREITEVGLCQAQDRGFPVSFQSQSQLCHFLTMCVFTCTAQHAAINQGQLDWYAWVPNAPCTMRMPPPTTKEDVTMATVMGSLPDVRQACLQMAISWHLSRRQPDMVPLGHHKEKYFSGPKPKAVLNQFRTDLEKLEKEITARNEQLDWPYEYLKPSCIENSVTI
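Purified human 12hLO at 150 nM in 25 mM Hepes, 0.01% Triton X-100, pH 7.0, preincubated 15 min at room temperature with compound. Reaction started with 40 uM arachidonic acid, 30 min at room temperature. Hydroperoxide measured by Fe-xylenol orange, 573/405 nm absorbance ratio.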
HT1080 IDH1KD tx – HT-1080 IDH1 knockdown cell toxicity (counter line) | HT-1080 IDH1 knockdown viability, ATP luminescence, 48 h | Potency, µM (series often up to 46.1 µM), for inactives: top-dose activity, negative = toxicity, hits mostly cytotoxic | hit rate 2% among 360,000 | AID 686971;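 note: potency is the fitted concentration of half-maximal effect; 0% = DMSO wells and -100% = cell-free medium wells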
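After a 2 h attachment period, IDH1KD HT-1080 cells took pin-transferred compound for 48 h at 37 °C; ATP-based luminescence after 10 min room-temperature reagent incubation reported viability.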
TDP1 cell noCPT – qHTS for Inhibitors of human tyrosyl-DNA phosphodiesterase 1 (TDP1): qHTS in cells in absence of CPT; DT40 Tdp1-/- hTDP1 cells, no CPT, ATP luminescence, 48 h; Potency, µM (top dose mostly 46.2 µM), for the others: at the top dose activity change, negative = growth inhibition, usual class: inhibitors; hit rate 15% among 420,000; AID 686978, 2013; note: potency is the fitted concentration of half-maximal effect; nearly all actives have a fitted effect of over 55% in size
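Growth kinetics read by CellTiter-Glo luminescence after ≥48 hr at 37 °C. Cells: DT40 Tdp1-/- stably carrying human TDP1, 400 per well, compound exposure in the absence of CPT (DMSO vehicle).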
IL-1B inflam inh – inhibitors of inflammasome signaling (IL-1 beta secretion); AID 743279; THP-1 LPS/ATP IL-1B secretion, AlphaLISA, 16 h; active compounds read low; hit rate 4.7% among 360,000; activity change, % at 57.5 µM; in the data active = activity change below about -50%; inconclusive = mostly about -30% to -49%
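THP-1 cells pretreated 1 hr with compounds (up to 57.5 uM final), then stimulated with LPS (250 ng/mL final) plus ATP (1.25 mM final); secreted IL-1B measured by AlphaLISA after 16 hr, decreased signal indicating inhibition.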
* = called active by the depositor; ? = inconclusive; · = not tested or not shown; ! = a repeat was not active; [ ] = dose if it differs, or a comment. Many of the other results were omitted from the sample, so hits are more common in it than they were. Unless noted, calls come from the whole dose curve; as a rule, active = well fitted curve in the direction sought with a large enough effect; inconclusive = small, poorly fitted or top-dose-only effect, or another doubt; inactive = no such curve, though single readings can be large; an effect the other way counts as inactive or inconclusive. Unless noted, % is set by controls: 0 for no effect and ±100 for the full control effect.

SMILES	DT40 TDP1 CPT	HT1080NT lethal	ALOX12 inh	HT1080 IDH1KD tx	TDP1 cell noCPT	IL-1B inflam inh
Cc1ccccc1-c1[nH]nc2ncc(-c3ccccc3F)nc12	·	·	19%[176 µM]	·	·	·
COCCCNC(=O)Cc1c(C)c2cc3c(cc2oc1=O)OC(C)(C)CC3	26µM*	-21%	-1%	-16%	26µM*	17
CCn1c(SCc2cccc(C)c2)nnc1-c1ccccc1	?	5%	2%	-14%	?	-12
CSc1ccccc1NC(=O)Nc1cccc(Cl)c1	16µM*	7%	?	2%	?	-1
COc1ccc(N=Cc2c(O)c3ccccc3n2C(C)=O)cc1	?	7%	-10%	-15%	21µM*	0
COc1ccc(CNC(=O)CSc2c3c(nc4ccc(Cl)cc24)CCCC3)cc1	?	·	-34%	·	?	·
COCCCNC(=O)/C(C#N)=C/c1c(N2CCN(c3ccccc3)CC2)nc2c(C)cccn2c1=O	?	-3%	-123%	-10%	16µM*	-7
Cc1ccccc1NC(=O)CSc1cn(CC(=O)N(C(C)C)C(C)C)c2ccccc12	?	·	0%	·	15µM*	·
C[C@H](CO)N1C[C@H](C)[C@@H](CN(C)S(=O)(=O)c2ccccc2)Oc2ccc(NC(=O)Nc3ccc(C(F)(F)F)cc3)cc2C1=O	21µM*	?	?	?	?	0
COc1cc(/C=C/c2sc3ccccc3[n+]2CCCS(=O)(=O)[O-])ccc1O	?	-11%	?	-13%	?	2
c1ccc(C2=Nn3c(nnc3-c3cc(-c4ccccc4)n[nH]3)SC2)cc1	?	?	0%	?	?	-2
Cc1cc(OCCOCCNCc2ccccc2)ccc1C(C)C	18µM*	-26%	?	-19%	12µM*	-63*
O=C(Nc1ccc(Br)cc1F)c1ccncc1	-10%	9%	139%	4%	-29%	?
Cn1c(N2CCN(C(=O)NCc3ccccc3)CC2)nc2ccccc21	?	10%	-21%	9%	-21%	-3
CC(C)N(Cc1ccccc1)C(=O)COc1ccccc1	?	17%	4%	11%	?	3
CCOC(=O)c1c(C)oc2nc(C)nc(NCC3CCN(Cc4cc(C)ccc4C)CC3)c12	-9%	·	-12%	·	-20%	·
CCOc1ccc(CCNC(=O)c2ccc3ccccc3n2)cc1OCC	18µM*	-26%	80%	-7%	8.2µM*	11
CCc1cccc(NC(=O)C2CCCN(c3ncnc4onc(-c5ccc(F)cc5)c34)C2)c1 (stereo unspecified)	13µM*	·	3%	·	10µM*	·
COC(=O)c1ccc(CO/N=C/c2ccccc2Cl)cc1	·	·	-2%	·	·	·
CCCCNC(=O)CC1Nc2cc(C)c(C)cc2NC1=O (stereo unspecified)	4.6µM*	·	185%	·	5.2µM*	·
C[C@H](CO)N1C[C@H](C)[C@H](CN(C)S(=O)(=O)c2cccs2)Oc2ncc(-c3cc4ccccc4o3)cc2C1=O	23µM*	-10%	?	-17%	15µM*	-4
CCn1c(O)c(N=NC(=O)CNC(=O)c2ccco2)c2ccccc21	?	-29%	-10%	-14%	?	4
CCC(=O)Nc1ccc(-c2csc(NCCOC)n2)cc1	·	·	14µM*	·	·	·
Cc1c(C(=O)N(C)Cc2ccc(F)cc2)sc(=O)n1Cc1ccccc1C#N	23µM*	6%	-13%	-13%	16µM*	1
Cc1c(C)c2cc(Cl)c(O)c(CN3CCCC(C)C3)c2oc1=O (stereo unspecified)	0%	-3%	0%	0%	-9%	41
SMILES	DT40 TDP1 CPT	HT1080NT lethal	ALOX12 inh	HT1080 IDH1KD tx	TDP1 cell noCPT	IL-1B inflam inh
CCOc1ccc(-c2cc3c(=O)n(CCNC(=O)c4cccc5[nH]ccc45)ccn3n2)cc1	·	·	-10%	·	·	·
CCCCCCCCCCCCCCCC[N+](C)(C)CC	1µM*	16µM*	?	16µM*	0.52µM*!	-1
CCNC(=O)c1ccc(CSc2nc3ccncc3n2Cc2ccc(F)cc2)cc1	?	·	-17%	·	?	·
COc1cc(CNc2ccc3[nH]c(=O)[nH]c3c2)ccc1OCc1ccc(C)cc1	?	-16%	?	?	?	?
Cc1ccc(N(Cc2cc3cc(C)ccc3[nH]c2=O)C(=O)c2cccs2)cc1	?	14%	-3%	2%	23µM*	11
O=C(COc1ccc(Br)cc1)NNC(=S)NC(=O)c1ccccc1[N+](=O)[O-]	?	-24%	?	-29%	21µM*	30
NCCCNC(=O)Cn1c(=O)c2c3c(sc2n(Cc2ccccc2)c1=O)CCCC3	21µM*	-3%	-14%	-10%	?	3
CCCCNC(=O)CC(c1cccc([N+](=O)[O-])c1)c1c[nH]c2ccccc12 (stereo unspecified)	·	·	-6%	·	·	·
COCCOC1CCN(Cc2cn(Cc3ccccc3)nc2-c2cc3ccccc3o2)CC1	?	0%	-7%	-15%	16µM*	-13
FC(F)(F)c1cccc(Nc2nc3nonc3nc2Nc2ccc(Cl)cc2)c1	0.23µM*	·	?	·	0.58µM*	·
CN(C)c1ccc(C=c2c3cc([N+](=O)[O-])ccc3n3c2cc(-c2ccccc2)[n+]3C)cc1	2.9µM*	?	7.9µM*	10µM*	2.6µM*	-115*
CCOC(=O)C1=C(CN(C)Cc2ccccc2)NC(=O)NC1c1ccc(OC)cc1 (stereo unspecified)	?	·	-17%	·	?	·
CSc1ccccc1NC(=O)CN(C)CC(=O)Nc1ccc(Cl)cc1F	23µM*	-2%	-10%	-5%	?	-8
Cc1cccc(C)c1NC(=O)C1C(c2ccc3c(c2)OCO3)=Nc2ccccc2N1C(=O)c1ccccc1 (stereo unspecified)	5.2µM*	-3%	1%	-1%	1.5µM*	-23
O=C([C@@H]1C[C@H](F)CN1S(=O)(=O)c1ccc(F)cc1)N1CCCCC1	·	·	12%	·	·	·
COc1ccc(/C=C(/C#N)c2nc3ccc(C)cc3[nH]2)cc1O	·	·	-6%	·	·	·
CCCCCn1c(CNC(=O)c2ccccc2)nc2ccccc21	?	·	0%	·	?	·
